Experimental data from US6124449, “High affinity TGFβ nucleic acid ligands and inhibitors” (NeXstar Pharmaceuticals, Inc.).

Tests used:
KGF (hKGF) = molecular target: T1, KGF (hKGF) (Homo sapiens, UniProt P21781 P21781:32-194); experiment: filter; similar to random RNA; conditions: label: 5'-biotin for BIAcore specificity; proposed double pseudoknot; ssRNA; 2'-F C and U
T1 sequence: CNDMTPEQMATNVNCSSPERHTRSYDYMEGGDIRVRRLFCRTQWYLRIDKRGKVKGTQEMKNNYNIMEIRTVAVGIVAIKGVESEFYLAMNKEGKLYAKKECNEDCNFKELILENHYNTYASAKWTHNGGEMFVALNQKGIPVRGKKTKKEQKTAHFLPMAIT

VEGF (hVEGF) = VEGF (hVEGF) (Homo sapiens, UniProt P15692-4 P15692-4:27-191); experiment: filter; similar to random RNA; conditions: chain copies: 2; label: 5'-biotin for BIAcore specificity; proposed double pseudoknot; ssRNA; 2'-F C and U
Chain of VEGF (hVEGF) (P15692 other isoform, or with tags, fused parts or gaps): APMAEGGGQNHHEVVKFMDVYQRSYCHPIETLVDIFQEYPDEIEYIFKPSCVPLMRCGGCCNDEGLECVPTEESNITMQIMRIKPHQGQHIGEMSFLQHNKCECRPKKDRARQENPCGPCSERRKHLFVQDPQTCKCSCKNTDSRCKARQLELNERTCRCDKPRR

TGF-beta2 = molecular target: T2, TGF-beta2 (Homo sapiens, UniProt P61812 P61812:303-414); experiment: filter; similar to random RNA by filter; conditions: chain copies: 2; label: 5'-biotin for BIAcore specificity; proposed double pseudoknot; ssRNA; 2'-F C and U
T2 sequence: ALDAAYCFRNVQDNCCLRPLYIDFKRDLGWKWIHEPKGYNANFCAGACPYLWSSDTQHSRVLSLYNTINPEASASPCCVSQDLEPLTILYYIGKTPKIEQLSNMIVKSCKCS

Sequence | binding signal (KGF (hKGF)) | binding signal (VEGF (hVEGF)) | binding signal (TGF-beta2)
GGGAGGACGAUGCGGGGGUUAUUGGGCGUCAACAUCCCCGAUUCUUUUCACGUCCAGACGACUCGCCCGA | > 34000 fold Kd vs hTGF-beta1 | > 340000 fold Kd vs hTGF-beta1 | > 340000 fold Kd vs hTGF-beta1
GGGAGGACGAUGCGGUUAUGGGCGUCAACACCGCUAUUACAGUUUUCGCCUCCCCCAGACGACUCGCCCGA | > 34000 fold Kd vs hTGF-beta1 | > 340000 fold Kd vs hTGF-beta1 | > 340000 fold Kd vs hTGF-beta1
